Measured values as given in the OligoGym collection.

biological target: ITGAM; test: pooled miR-30 sensor sort-seq; sequence = guide strand; details: shRNA

Compared with TTACACTCAAATACATTCCTTG, TTCTCTTGGAAGGTCATTGCGT is lower in sensor-assay potency score (higher = more potent): 0.424 for the first, -0.213 for the second.

First: TTAAACAAGATCTCAGCTGTGC
Second: TTAGAGTCTACATCAAACGTGA
The sensor-assay potency score (higher = more potent) of the first is lower: 0.114 for the first, 0.224 for the second.

TATTGATGCTGCATGACCCGAC was tested, and the sensor-assay potency score (higher = more potent) was 0.154.

biological target: ITLN1; test: as above; details: shRNA

Compared with TGAACTGAACAAATCCCGCAGT, TCGTCTTTGATTTCCTTGCAGC is lower in sensor-assay potency score (higher = more potent): 0.114 for the first, -0.887 for the second.

Going from TTAGCCTCATCTGTACTCCATC to TTCGTCTTTGATTTCCTTGCAG, the sensor-assay potency score (higher = more potent) rises from -0.855 to 0.319.

Compared with TTTCACTGGATATTTCTGGTAG, TGCACTAGGACATTCGTCTTTG is lower in sensor-assay potency score (higher = more potent): 0.272 for the first, -0.456 for the second.

Going from TTCCATATCCACTCCAATCAAA to TTGTCAGTCCAACACTTTCCTT, the sensor-assay potency score (higher = more potent) falls from -1.07 to -1.43.

Going from TAGACCACAGGGATCACCGGGC to TAACATTCTAGCTACTGGGTAA, the sensor-assay potency score (higher = more potent) falls from 0.112 to -0.292.

Compared with ATGCACTAGGACATTCGTCTTT, TGTCAGTCCAACACTTTCCTTC is higher in sensor-assay potency score (higher = more potent): -0.936 for the first, 0.0274 for the second.

biological target: ITPRIP; test: as above; details: shRNA

First: TTGAGCATCTCATAGAAGGAGT
Second: TAGGAGGTGCAGTAGGGCCGTC
The sensor-assay potency score (higher = more potent) of the first is higher: -0.45 for the first, -0.656 for the second.

Compared with TTTTCAGTGAACTTTCTCCTGG, TTGAAGGGCATGAACTTCCCTG is higher in sensor-assay potency score (higher = more potent): -0.029 for the first, 0.113 for the second.

Going from TTCAAGTACAGACTGGATCTGG to TTTAGTGTCGTCCTGAGGAAGT, the sensor-assay potency score (higher = more potent) falls from 0.622 to -0.751.

Compared with TTGGTCTTGCCGCAGATGCAGC, TGAACGGAACTTGATCTTCAGG is higher in sensor-assay potency score (higher = more potent): -1.52 for the first, -1.39 for the second.

Compared with TTGATCTTCAGGGACCCCGGGC, TAAGGCAGCATGAAACACCAAG is higher in sensor-assay potency score (higher = more potent): -0.883 for the first, -0.493 for the second.

First: TTAGAAGCAGCTTTGGTGCAGA
Second: TTCTTCTGGAGCAAGCTCTTCT
The sensor-assay potency score (higher = more potent) of the first is higher: 0.222 for the first, -0.26 for the second.

biological target: JAM3; test: as above; details: shRNA

Going from TAAAGGGCTGAGTCTCTCCGTG to TTATTGTTGATGAAGTAGCCAC, the sensor-assay potency score (higher = more potent) rises from -0.394 to -0.389.

Going from TTCTGAATGAGTGTCTAGCTCT to TTCCACACTTTCAAATTCCTGT, the sensor-assay potency score (higher = more potent) rises from -0.216 to 0.0526.

Going from TAGCAGAGGTATGTGCACGTGC to TTGTTGATGAAGTAGCCACGTC, the sensor-assay potency score (higher = more potent) falls from -0.388 to -0.698.

First: TAGAGTAAGAAGAGTAGTGGTC
Second: TTTCCTTGCGGTCATTTCGAGC
The sensor-assay potency score (higher = more potent) of the first is higher: 0.457 for the first, -1.23 for the second.

First: TTCACTTGCACAGTTAACTCGA
Second: TTGATGAAGTAGCCACGTCTGT
The sensor-assay potency score (higher = more potent) of the first is higher: 0.721 for the first, -0.852 for the second.
